Reference: PubChem BioAssay AID1159580 (chemical genetic matrix, 2015)
In all, about 5,500 compounds went through this assay and about 2,000 (36%) were called active. Not shown: some 18% with an inconclusive outcome. Rule as the data show it: active = normalized growth mostly below about 0.91 (no sharp cut-off); inconclusive = no clear call, values can overlap the other calls; inactive = mostly above about 0.92. The list shows a part of the results.

Assay: chemical genetic growth profiling, strain panel (AID 1159580);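 also: tested at 20 µM; growth read once vehicle control cultures reached saturation at 30 °C; 1 = growth at the plate median or of vehicle wells; lower values mean less growth of the strain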
Settings: growth OD
[1] = S. cerevisiae deletion strains, locus YAL013W, strain DEP1, hits give low values
[2] = S. cerevisiae deletion strains, locus YDR150W, strain NUM1, hits give low values
[3] = S. cerevisiae deletion strains, locus YGR078C, strain PAC10, hits give low values
[4] = S. cerevisiae deletion strains, locus YJR075W, strain HOC1, hits give low values
[5] = S. cerevisiae deletion strains, locus YNL322C, strain KRE1, hits give low values
[6] = S. cerevisiae deletion strains, locus YPL241C, strain CIN2, hits give low values
[7] = S. cerevisiae deletion strains, locus YDL101C, strain DUN1, hits give low values
[8] = S. cerevisiae deletion strains, locus YHR030C, strain SLT2, hits give low values

Measured: normalized growth

N#C/C(=C\c1c[nH]c2ccccc12)C(=O)c1ccc(O)c(O)c1
inactive: [1] 1.02 | S. cerevisiae deletion strains, locus YAL040C, strain CLN3, hits give low values 0.987 | S. cerevisiae deletion strains, locus YCL061C, strain MRC1 (second series), hits give low values 1.02 | [2] 1.01 | S. cerevisiae deletion strains, locus YDR363W, strain ESC2, hits give low values 1.03 | S. cerevisiae deletion strains, locus YER002W, strain NOP16, hits give low values 1.01 | [3] 1.02 | [4] 0.996 | S. cerevisiae deletion strains, locus YMR307W, strain GAS1, hits give low values 1.03 | S. cerevisiae deletion strains, locus YNL175C, strain NOP13, hits give low values 1 | S. cerevisiae deletion strains, locus YNL197C, strain WHI3, hits give low values 1.02 | S. cerevisiae deletion strains, locus YNL224C, strain SQS1, hits give low values 1 | [5] 1 | S. cerevisiae deletion strains, locus YOR083W, strain WHI5 (second series), hits give low values 0.973 | [6] 1.02

O=C1NC(=S)NC(=O)C1=Cc1cccc2ccccc12
inactive: [1] 0.975 | S. cerevisiae deletion strains, locus YBR229C, strain ROT2, hits give low values 0.989 | S. cerevisiae deletion strains, locus YCL061C, strain MRC1, hits give low values 0.97 | [7] 0.963 | [2] 0.891 | S. cerevisiae deletion strains, locus YEL061C, strain CIN8, hits give low values 0.976 | [3] 0.976 | [8] 0.709 | S. cerevisiae deletion strains, locus YHR087W, strain rtc3, hits give low values 0.913 | [4] 0.928 | S. cerevisiae deletion strains, locus YKL190W, strain CNB1, hits give low values 1 | S. cerevisiae deletion strains, locus YLR039C, strain RIC1, hits give low values 0.841 | S. cerevisiae deletion strains, locus YLR058C, strain SHM2 (second series), hits give low values 0.99 | S. cerevisiae deletion strains, locus YLR085C, strain ARP6, hits give low values 0.907 | S. cerevisiae deletion strains, locus YLR262C, strain YPT6, hits give low values 0.879 | S. cerevisiae deletion strains, locus YML094W, strain GIM5, hits give low values 0.954 | S. cerevisiae deletion strains, locus YMR219W, strain ESC1, hits give low values 0.985 | S. cerevisiae deletion strains, locus YMR263W, strain SAP30, hits give low values 0.93 | S. cerevisiae deletion strains, locus YNL128W, strain TEP1, hits give low values 0.991 | S. cerevisiae deletion strains, locus YNL153C, strain GIM3, hits give low values 0.979 | S. cerevisiae deletion strains, locus YNL298W, strain CLA4 (second series), hits give low values 0.995 | [5] 0.986 | S. cerevisiae deletion strains, locus YNR030W, strain Alg12, hits give low values 0.988 | S. cerevisiae deletion strains, locus YPL055C, strain LGE1, hits give low values 0.92 | [6] 0.983 | S. cerevisiae deletion strains, locus YPR135W, strain CTF4, hits give low values 0.806 | S. cerevisiae strains, strain wild type, hits give low values 0.998

O=C1/C(=C/c2c[nH]c3ccccc23)CSc2ccccc21
inactive: S. cerevisiae deletion strains, locus YAR019C, strain CDC15, hits give low values 0.989 | S. cerevisiae deletion strains, locus YBL105C, strain PKC1, hits give low values 0.975 | S. cerevisiae deletion strains, locus YBR135W, strain CKS1, hits give low values 0.981 | S. cerevisiae deletion strains, locus YBR136W, strain MEC1, hits give low values 0.966 | S. cerevisiae deletion strains, locus YBR160W, strain CDC28, hits give low values 0.99 | S. cerevisiae deletion strains, locus YDL017W, strain CDC7, hits give low values 0.983 | S. cerevisiae deletion strains, locus YDL028C, strain MPS1, hits give low values 0.979 | [7] 0.98 | S. cerevisiae deletion strains, locus YDL108W, strain KIN28, hits give low values 0.987 | S. cerevisiae deletion strains, locus YDL132W, strain cdc53, hits give low values 0.99 | S. cerevisiae deletion strains, locus YDL214C, strain PRR2, hits give low values 0.938 | S. cerevisiae deletion strains, locus YDR052C, strain DBF4, hits give low values 0.985 | S. cerevisiae deletion strains, locus YDR054C, strain cdc34, hits give low values 0.987 | S. cerevisiae deletion strains, locus YDR226W, strain ADK1, hits give low values 0.983 | S. cerevisiae deletion strains, locus YDR477W, strain SNF1, hits give low values 0.961 | S. cerevisiae deletion strains, locus YER123W, strain YCK3, hits give low values 0.906 | S. cerevisiae deletion strains, locus YER133W, strain GLC7, hits give low values 0.948 | S. cerevisiae deletion strains, locus YFL009W, strain cdc4, hits give low values 0.988 | S. cerevisiae deletion strains, locus YFL029C, strain CAK1, hits give low values 0.988 | S. cerevisiae deletion strains, locus YFR003C, strain YPI1, hits give low values 0.987 | S. cerevisiae deletion strains, locus YFR019W, strain FAB1, hits give low values 0.973 | S. cerevisiae deletion strains, locus YFR028C, strain CDC14, hits give low values 0.98 | S. cerevisiae deletion strains, locus YGR040W, strain KSS1, hits give low values 0.947 | S. cerevisiae deletion strains, locus YGR052W, strain FMP48, hits give low values 1.04 | S. cerevisiae deletion strains, locus YGR092W, strain DBF2, hits give low values 0.945 | [8] 1.07 | S. cerevisiae deletion strains, locus YHR079C, strain IRE1, hits give low values 1.06 | S. cerevisiae deletion strains, locus YHR082C, strain KSP1, hits give low values 1.01 | S. cerevisiae deletion strains, locus YHR205W, strain SCH9, hits give low values 0.957 | S. cerevisiae deletion strains, locus YIL147C, strain SLN1, hits give low values 0.965 | S. cerevisiae deletion strains, locus YJL095W, strain BCK1, hits give low values 1.02 | S. cerevisiae deletion strains, locus YJL128C, strain PBS2, hits give low values 0.944 | S. cerevisiae deletion strains, locus YJL157C, strain FAR1, hits give low values 0.943 | S. cerevisiae deletion strains, locus YJR016C, strain ILV3, hits give low values 0.98 | S. cerevisiae deletion strains, locus YJR066W, strain TOR1 (second series), hits give low values 0.913 | S. cerevisiae deletion strains, locus YJR066W, strain TOR1, hits give low values 1.03 | S. cerevisiae deletion strains, locus YKL048C, strain ELM1, hits give low values 0.949 | S. cerevisiae deletion strains, locus YKL067W, strain YNK1, hits give low values 0.964 | S. cerevisiae deletion strains, locus YKL101W, strain HSL1, hits give low values 0.945 | S. cerevisiae deletion strains, locus YKL193C, strain SDS22, hits give low values 0.984 | S. cerevisiae deletion strains, locus YKL203C, strain TOR2, hits give low values 1.02 | S. cerevisiae deletion strains, locus YLR113W, strain HOG1, hits give low values 1.05 | S. cerevisiae deletion strains, locus YLR133W, strain CKI1, hits give low values 0.975 | S. cerevisiae deletion strains, locus YLR403W, strain SFP1, hits give low values 0.942 | S. cerevisiae deletion strains, locus YML070W, strain DAK1, hits give low values 0.944 | S. cerevisiae deletion strains, locus YMR001C, strain CDC5, hits give low values 0.976 | S. cerevisiae deletion strains, locus YMR205C, strain PFK2 (second series), hits give low values 0.979 | S. cerevisiae deletion strains, locus YMR277W, strain FCP1, hits give low values 0.983 | S. cerevisiae deletion strains, locus YNL006W, strain LST8, hits give low values 0.993 | S. cerevisiae deletion strains, locus YNL020C, strain ARK1, hits give low values 0.948 | S. cerevisiae deletion strains, locus YNL161W, strain CBK1, hits give low values 0.991 | S. cerevisiae deletion strains, locus YNL183C, strain NPR1, hits give low values 1.05 | S. cerevisiae deletion strains, locus YNL207W, strain RIO2, hits give low values 0.997 | S. cerevisiae deletion strains, locus YNL222W, strain SSU72, hits give low values 0.982 | S. cerevisiae deletion strains, locus YNL307C, strain MCK1 (second series), hits give low values 0.995 | S. cerevisiae deletion strains, locus YOL078W, strain AVO1, hits give low values 0.994 | S. cerevisiae deletion strains, locus YOL136C, strain PFK27, hits give low values 0.931 | S. cerevisiae deletion strains, locus YOR061W, strain CKA2, hits give low values 0.958 | S. cerevisiae deletion strains, locus YOR119C, strain RIO1, hits give low values 0.982 | S. cerevisiae deletion strains, locus YOR231W, strain MKK1, hits give low values 1.05 | S. cerevisiae deletion strains, locus YOR329C, strain SCD5, hits give low values 0.99 | S. cerevisiae deletion strains, locus YPL031C, strain PHO85, hits give low values 0.947 | S. cerevisiae deletion strains, locus YPL153C, strain RAD53, hits give low values 0.924 | S. cerevisiae deletion strains, locus YPL204W, strain HRR25, hits give low values 0.928 | S. cerevisiae deletion strains, locus YPL209C, strain IPL1, hits give low values 0.989 | S. cerevisiae deletion strains, locus YPL256C, strain CLN2, hits give low values 1.04 | S. cerevisiae deletion strains, locus YPR025C, strain CCL1, hits give low values 0.986 | S. cerevisiae deletion strains, locus YPR106W, strain ISR1, hits give low values 0.978 | S. cerevisiae deletion strains, locus YPR111W, strain DBF20, hits give low values 0.979 | S. cerevisiae deletion strains, strain NNK1, hits give low values 0.98 | S. cerevisiae deletion strains, strain TSCII, hits give low values 0.984
